The source of these data is the supplement of paper PMC10849652.

About 7,900 targets were measured; listed, in parts, are those with a hit and a random draw of the rest. About 0.6% of all pairs of compound and target were hits. Unmarked numbers belong to inactive results.

Common to all, as to experiment: log2 fold change, soluble protein after heating vs DMSO (PISA); higher = thermal stabilisation; K562 cells, 10 uM, 30 min; active = over 0.2 and 3.5 SD of the protein, either way, in both replicates (recomputed)
Compound in assay [1]: C1=CC=C(C=C1)[C@H](COC2=CC3=C(C=C2)NC(=O)N3)NC(=O)C4=CC=CN(C4=O)CC5=CC(=C(C=C5)F)F
An outline of the steps:
(§1)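 Thermal stability values are relative to control samples and come from duplicates. They are expressed as log2 fold changes. For measurement, K562 cells (2×10^6 cells/mL) received 10 μM compound for 30 min, and aliquots were heated for 3 min over 48°C-58°C, pooled, and extracted at 4°C in PBS with 0.5% NP-40. Soluble protein, the supernatant after 21,000xg for 90 min, was quantified by TMTpro 16plex LC-MS/MS with equalised channel sums.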

Compound in assay [2]: CC1=C(SC2=C1C(=N[C@H](C3=NN=C(N32)C)CC(=O)N)C4=CC=C(C=C4)Cl)C
The gist of the method:
as §1

Compound in assay [3]: CC1=C2C(=CC=C1)N=C(N(C2=O)C3=CC=CC=C3C)CN4C=NC5=C(N=CN=C54)N
The gist of the method: as §1

Compound in assay [4]: Cc1sc2c(c1C)C(c1ccc(Cl)cc1)=N[C@@H](CC(=O)OC(C)(C)C)c1nnc(C)n1-2
An outline of the steps:
as §1

Compound in assay [5]: c1ccc([C@@H]2C[C@H]2NC2CCNCC2)cc1
The gist of the method: as §1

Chain of UniProt Q15208 (Q15208 whole entry, looked up): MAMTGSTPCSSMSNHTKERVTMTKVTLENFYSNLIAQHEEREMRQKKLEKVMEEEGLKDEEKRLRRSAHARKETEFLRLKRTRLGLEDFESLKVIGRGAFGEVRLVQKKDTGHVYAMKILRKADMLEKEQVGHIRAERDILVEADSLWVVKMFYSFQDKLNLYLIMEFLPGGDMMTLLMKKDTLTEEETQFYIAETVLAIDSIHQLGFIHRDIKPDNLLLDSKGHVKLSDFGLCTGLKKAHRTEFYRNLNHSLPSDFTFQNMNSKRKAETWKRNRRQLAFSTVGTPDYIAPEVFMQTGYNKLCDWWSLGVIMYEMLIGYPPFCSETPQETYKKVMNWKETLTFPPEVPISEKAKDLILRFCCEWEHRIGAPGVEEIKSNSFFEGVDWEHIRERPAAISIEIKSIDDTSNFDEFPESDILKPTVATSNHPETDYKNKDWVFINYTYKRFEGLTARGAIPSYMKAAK
Chain of UniProt P35610 (P35610 whole entry, looked up): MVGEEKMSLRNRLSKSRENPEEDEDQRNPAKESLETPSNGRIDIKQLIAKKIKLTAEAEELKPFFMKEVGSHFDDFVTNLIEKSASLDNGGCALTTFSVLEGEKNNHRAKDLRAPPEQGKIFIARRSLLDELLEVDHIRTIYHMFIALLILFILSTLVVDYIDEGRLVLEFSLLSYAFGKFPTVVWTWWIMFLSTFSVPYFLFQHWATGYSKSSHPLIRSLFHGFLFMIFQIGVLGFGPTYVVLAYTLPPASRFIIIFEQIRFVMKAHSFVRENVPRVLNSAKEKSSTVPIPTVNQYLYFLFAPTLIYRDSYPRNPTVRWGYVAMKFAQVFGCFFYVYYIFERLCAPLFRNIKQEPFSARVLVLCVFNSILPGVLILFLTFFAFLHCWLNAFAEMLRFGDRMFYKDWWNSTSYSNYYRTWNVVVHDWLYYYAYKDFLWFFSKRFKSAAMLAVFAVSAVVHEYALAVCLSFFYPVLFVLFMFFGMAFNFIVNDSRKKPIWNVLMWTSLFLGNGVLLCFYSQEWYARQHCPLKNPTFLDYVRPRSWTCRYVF
Chain of UniProt Q00059 (Q00059 whole entry, looked up): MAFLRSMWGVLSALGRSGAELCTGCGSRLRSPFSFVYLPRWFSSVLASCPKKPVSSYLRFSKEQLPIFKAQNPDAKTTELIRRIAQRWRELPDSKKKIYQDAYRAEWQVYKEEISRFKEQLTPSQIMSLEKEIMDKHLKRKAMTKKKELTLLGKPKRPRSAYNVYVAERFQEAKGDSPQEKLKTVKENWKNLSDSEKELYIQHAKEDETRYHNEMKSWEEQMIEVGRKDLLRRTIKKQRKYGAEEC
Chain of UniProt Q8IWZ8 (Q8IWZ8 whole entry, looked up): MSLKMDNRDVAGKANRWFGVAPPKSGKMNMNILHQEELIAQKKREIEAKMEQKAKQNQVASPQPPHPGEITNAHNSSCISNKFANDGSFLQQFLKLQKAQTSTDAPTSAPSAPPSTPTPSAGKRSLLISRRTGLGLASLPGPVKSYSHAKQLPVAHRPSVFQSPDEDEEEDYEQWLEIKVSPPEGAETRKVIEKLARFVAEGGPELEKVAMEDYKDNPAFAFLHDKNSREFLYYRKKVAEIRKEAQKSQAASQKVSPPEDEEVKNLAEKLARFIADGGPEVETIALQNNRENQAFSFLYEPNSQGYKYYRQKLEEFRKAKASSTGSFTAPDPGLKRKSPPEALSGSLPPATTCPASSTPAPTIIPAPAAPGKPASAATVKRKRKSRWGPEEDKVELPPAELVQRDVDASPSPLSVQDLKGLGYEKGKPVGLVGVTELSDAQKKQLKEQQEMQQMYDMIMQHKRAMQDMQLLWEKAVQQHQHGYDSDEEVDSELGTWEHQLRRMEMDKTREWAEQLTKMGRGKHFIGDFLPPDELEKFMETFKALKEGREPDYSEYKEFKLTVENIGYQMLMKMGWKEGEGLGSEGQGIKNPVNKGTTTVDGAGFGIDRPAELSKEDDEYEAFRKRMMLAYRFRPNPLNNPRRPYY
Chain of UniProt Q8IWA5 (Q8IWA5 whole entry, looked up): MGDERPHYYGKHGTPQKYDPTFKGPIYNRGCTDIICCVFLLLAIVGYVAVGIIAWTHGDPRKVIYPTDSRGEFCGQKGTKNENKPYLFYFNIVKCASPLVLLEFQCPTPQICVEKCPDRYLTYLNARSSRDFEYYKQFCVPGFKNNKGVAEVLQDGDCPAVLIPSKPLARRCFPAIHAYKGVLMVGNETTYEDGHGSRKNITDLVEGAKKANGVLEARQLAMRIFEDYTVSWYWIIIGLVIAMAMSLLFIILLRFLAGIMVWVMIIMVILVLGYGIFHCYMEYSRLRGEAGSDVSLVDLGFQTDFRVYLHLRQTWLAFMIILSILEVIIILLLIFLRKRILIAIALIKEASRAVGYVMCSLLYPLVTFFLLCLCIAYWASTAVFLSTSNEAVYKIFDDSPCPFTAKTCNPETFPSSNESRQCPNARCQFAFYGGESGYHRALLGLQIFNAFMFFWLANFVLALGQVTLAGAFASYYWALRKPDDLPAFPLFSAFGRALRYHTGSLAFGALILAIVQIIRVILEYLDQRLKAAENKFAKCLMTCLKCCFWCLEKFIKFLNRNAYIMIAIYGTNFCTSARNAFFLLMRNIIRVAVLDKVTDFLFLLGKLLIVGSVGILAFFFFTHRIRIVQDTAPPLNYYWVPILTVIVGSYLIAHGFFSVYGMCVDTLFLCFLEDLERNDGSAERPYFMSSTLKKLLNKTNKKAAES
Chain of UniProt Q8NBW4 (Q8NBW4 whole entry, looked up): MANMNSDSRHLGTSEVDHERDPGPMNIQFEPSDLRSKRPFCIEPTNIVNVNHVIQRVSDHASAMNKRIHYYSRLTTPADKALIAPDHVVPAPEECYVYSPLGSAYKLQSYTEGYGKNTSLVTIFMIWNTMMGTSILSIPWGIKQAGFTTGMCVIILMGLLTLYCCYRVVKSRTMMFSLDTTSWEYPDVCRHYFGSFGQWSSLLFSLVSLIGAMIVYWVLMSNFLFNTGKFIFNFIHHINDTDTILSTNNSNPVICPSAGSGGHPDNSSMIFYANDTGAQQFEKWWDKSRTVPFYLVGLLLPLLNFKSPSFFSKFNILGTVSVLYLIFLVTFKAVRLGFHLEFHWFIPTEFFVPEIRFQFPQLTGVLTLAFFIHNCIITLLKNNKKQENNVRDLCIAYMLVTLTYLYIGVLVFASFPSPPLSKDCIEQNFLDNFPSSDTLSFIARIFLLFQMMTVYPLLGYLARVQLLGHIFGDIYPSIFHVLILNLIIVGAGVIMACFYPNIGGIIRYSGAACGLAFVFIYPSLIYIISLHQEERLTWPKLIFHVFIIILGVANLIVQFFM
Chain of UniProt Q16594 (Q16594 whole entry, looked up): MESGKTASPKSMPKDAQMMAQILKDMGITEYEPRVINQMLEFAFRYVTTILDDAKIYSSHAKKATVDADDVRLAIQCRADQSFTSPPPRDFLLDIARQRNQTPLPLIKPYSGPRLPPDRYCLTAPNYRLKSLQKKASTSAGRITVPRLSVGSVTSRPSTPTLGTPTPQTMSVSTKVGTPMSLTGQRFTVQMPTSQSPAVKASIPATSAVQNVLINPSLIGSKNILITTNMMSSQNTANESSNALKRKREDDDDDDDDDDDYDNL
Chain of UniProt Q08AE8 (Q08AE8 whole entry, looked up): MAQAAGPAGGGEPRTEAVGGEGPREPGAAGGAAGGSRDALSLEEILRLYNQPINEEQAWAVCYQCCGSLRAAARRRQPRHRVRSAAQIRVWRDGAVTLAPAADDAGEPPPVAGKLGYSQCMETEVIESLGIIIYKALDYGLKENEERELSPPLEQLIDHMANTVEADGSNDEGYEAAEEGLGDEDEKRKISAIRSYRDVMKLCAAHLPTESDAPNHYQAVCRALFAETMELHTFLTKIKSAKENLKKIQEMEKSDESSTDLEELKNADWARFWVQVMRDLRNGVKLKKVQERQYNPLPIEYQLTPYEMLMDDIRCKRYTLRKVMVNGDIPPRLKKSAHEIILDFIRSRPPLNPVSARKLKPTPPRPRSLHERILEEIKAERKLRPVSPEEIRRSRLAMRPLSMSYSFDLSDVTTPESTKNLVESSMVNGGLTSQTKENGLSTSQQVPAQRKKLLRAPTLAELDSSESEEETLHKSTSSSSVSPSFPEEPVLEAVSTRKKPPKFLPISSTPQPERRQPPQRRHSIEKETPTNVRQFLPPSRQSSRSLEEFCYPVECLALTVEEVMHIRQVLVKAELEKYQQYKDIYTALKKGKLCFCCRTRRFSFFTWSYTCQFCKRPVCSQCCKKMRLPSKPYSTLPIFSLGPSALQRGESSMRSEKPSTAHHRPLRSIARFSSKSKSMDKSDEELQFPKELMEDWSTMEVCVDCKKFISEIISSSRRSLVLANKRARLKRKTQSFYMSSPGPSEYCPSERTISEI
Chain of UniProt P04183 (P04183 whole entry, looked up): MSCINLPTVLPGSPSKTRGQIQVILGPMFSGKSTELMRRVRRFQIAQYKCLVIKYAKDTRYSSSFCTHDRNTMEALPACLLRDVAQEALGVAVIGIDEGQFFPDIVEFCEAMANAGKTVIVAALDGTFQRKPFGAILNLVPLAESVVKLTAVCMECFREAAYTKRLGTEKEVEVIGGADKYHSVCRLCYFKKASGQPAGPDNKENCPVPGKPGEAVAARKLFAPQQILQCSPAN
Chain of UniProt Q15796 (Q15796 whole entry, looked up): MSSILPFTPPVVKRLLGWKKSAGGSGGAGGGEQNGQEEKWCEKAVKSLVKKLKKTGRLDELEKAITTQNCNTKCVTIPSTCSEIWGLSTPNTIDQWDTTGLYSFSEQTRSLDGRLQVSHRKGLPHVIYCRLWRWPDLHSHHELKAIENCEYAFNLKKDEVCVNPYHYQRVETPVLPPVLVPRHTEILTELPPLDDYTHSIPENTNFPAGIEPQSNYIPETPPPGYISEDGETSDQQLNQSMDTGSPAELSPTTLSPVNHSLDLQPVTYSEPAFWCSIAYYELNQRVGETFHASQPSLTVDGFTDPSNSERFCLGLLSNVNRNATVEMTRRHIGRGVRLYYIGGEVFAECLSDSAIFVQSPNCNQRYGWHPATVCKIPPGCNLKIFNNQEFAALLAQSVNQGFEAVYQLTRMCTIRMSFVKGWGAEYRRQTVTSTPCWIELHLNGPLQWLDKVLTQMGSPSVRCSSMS

Consider TACC2 (UniProt O95359), for which the log2 fold change in assay [1] is -0.031; in assay [2] it was -0.03; in assay [3], 0.166; in assay [4] it was 0.011; in assay [5], 0.05.

On to TAF9 (UniProt Q16594), for which the log2 fold change was 0.046 in assay [1]; -0.043 in assay [2]; -0.114 in assay [3]; 0.049 in assay [4]; 0.019 in assay [5].

Take TMBIM6 isoform 2 (UniProt P55061): the log2 fold change in assay [1] is -0.037; in assay [2], -0.022; in assay [3] it was 0.041; in assay [4], -0.03; in assay [5], 0.041.

Turning to STK38 (UniProt Q15208), the log2 fold change in assay [1] was -0.08; in assay [2], 0.045; in assay [3], 0.055; in assay [4], 0.028; in assay [5], -0.034.

As for SPIRE1 (UniProt Q08AE8), the log2 fold change was 0.079 in assay [1]; 0.002 in assay [2]; 0.196 in assay [3]; -0.01 in assay [4]; 0.075 in assay [5].

As for TBRG4 (UniProt Q969Z0), the log2 fold change is -0.106 in assay [1]; 0.022 in assay [2]; 0.077 in assay [3]; -0.049 in assay [4]; -0.017 in assay [5].

As for STK17B (UniProt O94768), in assay [1], the log2 fold change is 0.043.

TFB2M (UniProt Q9H5Q4): the log2 fold change in assay [1] is -0.019; in assay [2], 0.035; in assay [3] it was 0.103; in assay [4], -0.019; in assay [5] it was -0.022.

For the target SLC44A2 isoform 2 (UniProt Q8IWA5), the log2 fold change is 0.002 in assay [1]; 0.077 in assay [2]; -0.022 in assay [3]; -0.045 in assay [4]; 0.065 in assay [5].

Take SMPD4 isoform 4 (UniProt Q9NXE4): the log2 fold change is -0.094 in assay [1]; 0.031 in assay [2]; 0.043 in assay [3]; -0.034 in assay [4]; -0.104 in assay [5].

For SYNE1 (UniProt Q8NF91), the log2 fold change is -0.009 in assay [1]; 0.24 in assay [2]; 0.223 in assay [3]; -0.018 in assay [4]; -0.052 in assay [5].

On to SUGP1 (UniProt Q8IWZ8), for which the log2 fold change in assay [1] was 0; in assay [2], -0.001; in assay [3], 0.066; in assay [4] it was -0.046; in assay [5] it was 0.019.

Turning to SLC38A9 (UniProt Q8NBW4), the log2 fold change is 0.053 in assay [1]; -0.019 in assay [2]; 0.065 in assay [3]; -0.014 in assay [4]; 0.042 in assay [5].

For TFAM (UniProt Q00059), the log2 fold change in assay [1] was 0.062; in assay [2], -0.046; in assay [3] it was -0.018; in assay [4] it was 0.108; in assay [5], 0.009.

In the case of SRCAP (UniProt Q6ZRS2), the log2 fold change in assay [1] is 0.074; in assay [2], 0.013; in assay [3] it was 0.101; in assay [4] it was -0.005; in assay [5] it was -0.136.

With SLC4A2 (UniProt P04920), the log2 fold change is -0.042 in assay [1]; 0.016 in assay [2]; 0.019 in assay [3]; -0.038 in assay [4]; 0.088 in assay [5].

As to SREBF1 isoform 4 (UniProt P36956), the log2 fold change in assay [1] was 0.026.

Regarding STAM2 (UniProt O75886), the log2 fold change is -0.015 in assay [1]; 0.005 in assay [2]; 0.014 in assay [3]; 0.016 in assay [4]; -0.001 in assay [5].

As to TFR2 (UniProt Q9UP52), the log2 fold change in assay [1] is 0.01; in assay [2] it was 0.018; in assay [3], 0.004; in assay [4], 0.007; in assay [5], 0.026.

Consider TFRC (UniProt P02786), for which the log2 fold change in assay [1] was 0.058; in assay [2], 0.032; in assay [3] it was 0.008; in assay [4], 0.011; in assay [5], 0.021.

As for SOAT1 (UniProt P35610), the log2 fold change was -0.023 in assay [1]; 0.037 in assay [2]; 0.071 in assay [3]; 0.802 (active) in assay [4]; 0.001 in assay [5].

For the target SMDT1 (UniProt Q9H4I9), the log2 fold change in assay [1] was 0.031; in assay [2], 0.018; in assay [3], -0.081; in assay [4], -0.019; in assay [5], 0.024.

As for TK1 (UniProt P04183), the log2 fold change in assay [1] is 0.002; in assay [2], -0.008; in assay [3], -0.011; in assay [4], -0.019; in assay [5] it was 0.008.

For SMAD2 (UniProt Q15796), the log2 fold change in assay [1] was -0.014; in assay [2], 0.022; in assay [3], 0.056; in assay [4], -0.02; in assay [5], -0.066.

SMPD4 isoform 2 (UniProt Q9NXE4): the log2 fold change in assay [1] is -0.25; in assay [2], -0.029; in assay [3], -0.048; in assay [4] it was -0.061; in assay [5], -0.097.
